The results in this text go back to PubChem BioAssay (EPA / NIEHS).

Several values for one entry are separate records, joined by “and”; a condition that tells them apart may be missing. Equal values may be shown once. The source holds several records for some structures; these can differ, active in one and inactive in another. Activity calls are given as the source filed them. Rule for the calls: active = hit-call score of the fitted dose curve at least 0.9, where 1 is the maximum; inactive = score below 0.9.

Assay [1] is described as follows: BSK_CASM3C_SRB: Viability Assessment in the BioMAP Diversity Plus: CASM3C Assay (AID 2283050).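 Note: total protein by SRB staining as cytotoxicity measure in parallel cultures; cells exposed to compound for 24 h.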 To be noted: primary human coronary artery smooth muscle cells.
Read-out in assay [2]: Thrombomodulin, THBD (gene 7056)
Put plainly: BSK_CASM3C_Thrombomodulin: BioMAP Diversity Plus: CASM3C Assay for Thrombomodulin Biomarker Activity (AID 2283051).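 Note: thrombomodulin protein level measured by ELISA 24 h after dosing.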 To be noted: primary human coronary artery smooth muscle cells; actives raise or lower the signal.

Read-out in assay [3]: Tissue Factor, F3 (gene 2152)
Kind of assay: BSK_CASM3C_TissueFactor: BioMAP Diversity Plus: CASM3C Assay for Tissue Factor Biomarker Activity (AID 2283052).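 Note: cell surface tissue factor protein level read by ELISA.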 The note with it: primary human coronary artery smooth muscle cells; actives raise or lower the signal.

Read-out in assay [4]: Interferon-gamma inducible Protein 10 (IP10), CXCL10 (gene 3627)
Kind of assay: BSK_hDFCGF_IP10: BioMAP Diversity Plus: hDFCGF Assay for Interferon-gamma inducible Protein 10 (IP10) Biomarker Activity (AID 2283053). To be noted: primary human foreskin fibroblasts; actives raise or lower the signal. The essentials:
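Cells: human dermal foreskin fibroblasts. Exposure: 24 h post-dosing. Detection: IP-10 ELISA, with values expressed against DMSO controls and fitted in both directions.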

Read-out in assay [5]: Urokinase-type plasminogen activator receptor (uPAR), PLAUR (gene 5329)
Kind of assay: BSK_CASM3C_uPAR: BioMAP Diversity Plus: CASM3C Assay for Urokinase-type plasminogen activator receptor (uPAR) Biomarker Activity (AID 2283054).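 Note: cell-surface uPAR protein level quantified by ELISA.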 To be noted: primary human coronary artery smooth muscle cells; actives raise or lower the signal.

Read-out in assay [6]: Vascular cell adhesion molecule 1 (VCAM1), VCAM1 (gene 7412)
Put plainly: BSK_CASM3C_VCAM1: BioMAP Diversity Plus: CASM3C Assay for Vascular cell adhesion molecule 1 (VCAM1) Biomarker Activity (AID 2283055).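 Note: VCAM-1 protein level quantified by ELISA on the cells.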 The note with it: primary human coronary artery smooth muscle cells; actives raise or lower the signal.

Read-out in assay [7]: Collagen III, COL3A1 (gene 1281)
Kind of assay: BSK_hDFCGF_CollagenIII: BioMAP Diversity Plus: hDFCGF Assay for Collagen III Biomarker Activity (AID 2283056). To be noted: primary human foreskin fibroblasts; actives raise or lower the signal. The essentials:
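Human foreskin primary fibroblasts were exposed to test chemicals for 24 h, after which collagen III was quantified by ELISA. Activity was fitted bidirectionally against DMSO as negative control and baseline.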

Read-out in assay [8]: Epidermal growth factor receptor (EGFR), EGFR (gene 1956)
Kind of assay: BSK_hDFCGF_EGFR: BioMAP Diversity Plus: hDFCGF Assay for Epidermal growth factor receptor (EGFR) Biomarker Activity (AID 2283057). The note with it: primary human foreskin fibroblasts; actives raise or lower the signal. An outline of the steps:
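Dosing human primary skin fibroblasts, then measuring surface EGFR by ELISA at 24 h, gives the endpoint; gains and losses relative to DMSO were fitted in both directions.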

Read-out in assay [9]: Interleukin-8 (IL8), CXCL8 (gene 3576)
Put plainly: BSK_hDFCGF_IL8: BioMAP Diversity Plus: hDFCGF Assay for Interleukin-8 (IL8) Biomarker Activity (AID 2283058). The note with it: primary human foreskin fibroblasts; actives raise or lower the signal. The essentials:
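hDFCGF human dermal fibroblasts; 24 h chemical exposure; IL-8 by ELISA; bidirectional curve fit vs DMSO baseline; gain or loss of signal scored.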

Assay [10] in a line: BSK_hDFCGF_Proliferation: Cell Proliferation Assessment in the BioMAP Diversity Plus: hDFCGF Assay (AID 2283059).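 Note: curves fitted for both rise and fall of signal versus DMSO baseline.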 The note with it: primary human foreskin fibroblasts. The essentials:
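Primary human foreskin fibroblasts, sub-confluent; […]; 10% TCA fix, 0.1% SRB stain, A560 total protein. Gain/loss fitted bidirectionally vs DMSO control.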

As to `FC(F)(F)C(F)(F)C(F)(F)C(F)(F)C(F)(F)C(F)(F)C(F)(F)C(F)(F)F`, the result in assay [1], in assay [2], in assay [3], in [4], in assay [5] and in assay [6] was inactive. The result in [7], in [8], in assay [9] and in assay [10] was inactive.

Take `NC(=O)C(F)(F)C(F)(F)C(F)(F)C(F)(F)F`: the result in [1], in assay [2], in [3], in assay [4], in assay [5] and in assay [6] was inactive. Moreover, the outcome in [7], in assay [8], in assay [9] and in [10] was inactive.

As to `CCCCCCCCCCCCCCCC[N+](C)(C)Cc1ccccc1`, the AC50 in [1] is 5.23 µM (active); in assay [3], 7.36 µM (active); in assay [4], 2.56 µM (active); in [5], 7.8 µM (active); in assay [6], 4.2 µM (active); in [7], 666 nM (active). Also, the results for the AC50 in assay [9] and in [10] were 3.86 µM (active) and 0.59 µM (active), respectively. The outcome in assay [2] and in [8] was inactive.

For `COC(=O)CCC(F)(F)C(F)(F)C(F)(F)C(F)(F)F`, the result in assay [1], in [2], in assay [3], in assay [4], in assay [5] and in [6] was inactive. For the same compound, the result in [7], in [8], in [9] and in assay [10] was inactive.

On to `O=C(O)C=C(C(F)(F)F)C(F)(F)F`, for which the result in assay [1], in [2], in assay [3], in assay [4], in assay [5] and in [7] was inactive. For the same compound, the result in [8], in [9] and in assay [10] was inactive. The AC50 is 12.5 µM (active) and 5.23 µM (active) in assay [6]; 21.9 µM (active) in assay [10].

On to `CC(=O)Nc1ccc(N=Nc2cc(C)ccc2O)cc1`, for which the result in assay [1], in assay [2], in assay [3], in [5], in [7] and in [8] was inactive. Also, the outcome in assay [9] was inactive. Further, the AC50 was 34.1 µM (active) in [4], 9.54 µM (active) in assay [6] and 20 µM (active) in assay [10].

In the case of `OCC(F)(F)C(F)(F)C(F)(F)F`, the outcome in assay [1], in assay [2], in [3], in [4], in assay [5] and in assay [6] was inactive. The outcome in [7], in assay [8], in [9] and in assay [10] was inactive.

Take `CCCCCCC(C)OC(=O)CCCCC(=O)OC(C)CCCCCC` (stereo unspecified): the result in [1], in assay [2], in [3], in assay [4], in [5] and in assay [6] was inactive. Moreover, the result in [7], in assay [8], in [9] and in assay [10] was inactive.

For `CCc1c(Br)c(Br)c(Br)c(Br)c1Br`, the result in [1], in assay [2], in assay [4], in assay [5], in assay [6] and in [7] was inactive. Also, the result in assay [8], in assay [9] and in assay [10] was inactive. The AC50 in assay [3] is 4.48 µM (active).

Consider `O=C(O)C(F)(F)C(F)(F)C(F)(F)C(F)(F)C(F)(F)C(F)(F)C(F)(F)C(F)(F)C(F)(F)C(F)F`, for which the result in assay [1], in assay [2], in [3], in assay [5], in assay [6] and in assay [8] was inactive. Besides, in [9], the outcome was inactive. Moreover, the AC50 is 18.3 µM (active) and 12.8 µM (active) in assay [4]; 3.34 µM (active) and 8.08 µM (active) in assay [7]; 15.8 µM (active) and 18.9 µM (active) in [10].

As for `CCN(CC)c1ccc2c(C)cc(=O)oc2c1`, the outcome in assay [1], in assay [2], in [3], in [4], in assay [5] and in [6] was inactive. For the same compound, the result in [7], in assay [8] and in assay [9] was inactive. For the same compound, in assay [10], the half-maximal activity concentration (AC50) is 24 µM (active).

For `FC1CC(F)(F)C(F)(F)C1(F)F` (stereo unspecified), the outcome in assay [1], in assay [2], in assay [3], in assay [4], in assay [5] and in assay [6] was inactive. Besides, the outcome in assay [7], in assay [8], in assay [9] and in assay [10] was inactive.

Take `O=S(=O)(O)C(F)(F)C(F)(F)C(F)(F)C(F)(F)C(F)(F)C(F)(F)C(F)(F)F`: the outcome in assay [1], in [2], in assay [3], in assay [4], in [5] and in assay [6] was inactive. The outcome in [7], in [8], in assay [9] and in [10] was inactive.

For `O=C(O)C(F)(F)C(F)(F)OC(F)(F)F`, the outcome in [1], in [2], in assay [3], in [4], in assay [5] and in assay [6] was inactive. In addition, the result in [7], in assay [8], in [9] and in [10] was inactive.

With `OCCCC(F)(F)C(F)(F)C(F)(F)F`, the outcome in assay [1], in [2], in [3], in [4], in assay [5] and in [6] was inactive. The result in assay [7], in [8], in assay [9] and in assay [10] was inactive.

As to `CCc1ccc(C(c2ccc(CC)cc2)C(Cl)Cl)cc1`, the result in [1], in assay [2], in assay [5], in assay [6], in assay [8] and in [9] was inactive. In addition, the AC50 in [3] is 5.97 µM (active); in assay [4] it was 26.2 µM (active); in assay [7], 20000 nM (active); in [10], 4.45 µM (active).

Regarding `O=C(O)C(F)(F)C(F)(F)F`, the result in [1], in assay [2], in assay [3], in assay [4], in [5] and in [6] was inactive. For the same compound, the outcome in assay [7], in assay [8], in assay [9] and in [10] was inactive.

With `CC(CCl)OP(=O)(OC(C)CCl)OC(C)CCl` (stereo unspecified), the outcome in assay [1], in [2], in assay [3], in assay [4], in assay [5] and in [6] was inactive. For the same compound, the result in assay [7], in assay [8], in [9] and in assay [10] was inactive.

As a reminder, the AC50 is the midpoint of the concentration-response curve, whichever way the signal moves.
